# From the supplement of paper PMC13380429
# Columns and labels:
# [1] = system: Vero E6 infected with SARS-CoV-2; assay: morphology score (similarity to uninfected cells); higher = more like uninfected cells; conditions: 24 h
# [2] = system: Vero E6 infected with SARS-CoV-2; assay: SARS-CoV-2 infection rate relative to infected DMSO; higher = more infection, active = 60 or less; conditions: 24 h
SMILES,morphology score [1],SARS-CoV-2 infection rate [2]
CCCCCCCCCCCCCCCCCC(=O)OC[C@@H](O)[C@H]1OC[C@H](O)[C@H]1O [sorbitan-monostearate] (10 µM),0.0535,97.5% (inactive)
FC(F)OC(F)(F)C(F)Cl (stereo not drawn) [enflurane] (10 µM),0.188,98.5% (inactive)
COc1ccc(OC)c(CN(C(C)=O)c2cc(F)ccc2Oc2ccccc2)c1 (10 µM),0.0987,95% (inactive)
O[C@@](Cc1nc(CC2(C(F)(F)F)CC2)c[nH]1)(c1ccc(-n2cccn2)cc1)C(F)(F)F (10 µM),0.03,112% (inactive)
Cc1ncc(C[n+]2csc(CCO)c2C)c(N)n1 [thiamine] (10 µM),0.119,96.5% (inactive)
N#C/C(=C\c1ccc(O)c(O)c1)C(=O)NCCCCc1ccccc1 (0.833333 µM),0.167,89.5% (inactive)
CN1CCC(c2c[nH]c3ccc(O)cc23)CC1 (10 µM),0.214,101% (inactive)
COc1cc(C2Oc3cc([C@H]4Oc5cc(O)cc(O)c5C(=O)[C@@H]4O)ccc3OC2CO)ccc1O (stereo partly drawn) [silibinin] (10 µM),0.0273,104% (inactive)
CCn1nc(C)c2c1C(c1ccccc1)=NCC(=O)N2 [ripazepam] (10 µM),0.0297,109% (inactive)
COc1ccc([C@@H]2CC(=O)c3c(O)cc(O[C@@H]4O[C@H](CO)[C@@H](O)[C@H](O)[C@H]4O[C@@H]4O[C@@H](C)[C@H](O)[C@@H](O)[C@H]4O)cc3O2)cc1O [neohesperidin] (10 µM),0.00505,112% (inactive)
CCCC[C@H]1OC(=O)c2ccccc21 [butylphthalide] (10 µM),-0.108,102% (inactive)
NC(=O)c1nc(F)cnc1O [Favipiravir] (10 µM),0.0924,108% (inactive)
C[C@@H]1C[C@@H]([C@H](O)CC2CC(=O)NC(=O)C2)C(=O)[C@@H](C)C1 [cycloheximide] (10 µM),0.392,69% (inactive)
"OCCCCO [1,4-butanediol] (10 µM)",0.0223,105% (inactive)
CCC1NC(=O)c2cc(S(N)(=O)=O)c(Cl)cc2N1 (stereo not drawn) [quinethazone] (10 µM),0.339,88% (inactive)
N#Cc1ccc(Cn2cncc2CN2CCN(c3cccc(Cl)c3)C(=O)C2)cc1 (10 µM),0.276,95% (inactive)
c1cnc(N2CCN(Cc3ccc4c(c3)OCO4)CC2)nc1 [piribedil] (10 µM),0.0979,98.5% (inactive)
Cc1ccc(C(=O)C(C)CN2CCCCC2)cc1 (stereo not drawn) [tolperisone] (10 µM),0.383,83.5% (inactive)
O=C(CCCN1CCC(n2c(=O)[nH]c3ccccc32)CC1)c1ccc(F)cc1 [benperidol] (10 µM),-0.264,118% (inactive)
c1ccc(Oc2nc(NC3CCCCC3)c3[nH]cnc3n2)cc1 (0.833333 µM),0.191,104% (inactive)
C#C[C@]1(O)CC[C@H]2[C@@H]3CCc4cc(OC5CCCC5)ccc4[C@H]3CC[C@@]21C [quinestrol] (10 µM),-0.0318,102% (inactive)
C[C@@H](C(=O)O)c1ccc(-c2ccccc2)c(F)c1 (racemic) [flurbiprofen-(+/-)] (10 µM),0.232,107% (inactive)
"O=C(O)c1cc(O)c2c(Cl)cc(Cl)cc2n1 [5,7-dichlorokynurenic-acid] (10 µM)",-0.0314,104% (inactive)
C/C=C/c1cc(OC)c(OC)cc1OC [alpha-asarone] (10 µM),0.0292,98.5% (inactive)
CN1CC(O)C2=C/C(=N/NC(N)=O)C(=O)C=C21 (stereo not drawn) [carbazochrome] (10 µM),0.0013,113% (inactive)
O=C(c1ccc2nccnc2c1)N1CCCCC1 [ampalex] (10 µM),-0.0456,104% (inactive)
CCC(C)(C)c1ccc(CC(C)CN2C[C@@H](C)O[C@@H](C)C2)cc1 (stereo partly drawn) [amorolfine] (10 µM),0.198,93% (inactive)
C[C@]12CCC(=O)C=C1CC[C@@H]1[C@@H]2CC[C@@]2(C)[C@H]1CC[C@]2(O)C(=O)CO [cortodoxone] (10 µM),0.0341,98% (inactive)
CCN1C[C@]2(OC(=O)c3ccccc3NC(C)=O)CC[C@H](OC)[C@@]34[C@@H]2C[C@@H]([C@@H]13)[C@@]1(O)C[C@H](OC)[C@H]2C[C@@H]4[C@]1(O)[C@H]2OC [lappaconite] (10 µM),0.0794,118% (inactive)
